Measured values as given in PubChem BioAssay (NCI).
Compounds without any hit were thinned out: in the full panel of roughly 83,000, 20% have a hit.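 Single-concentration screen, 48 h exposure, 96-well plates. Endpoint: percent growth. Below 10 = active.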 Values without a mark were called inactive. Active and inactive are the calls of the source.

What was measured:
Test in all cases: NCI-60 one-dose screen, 48 h (100 = growth as untreated, 0 = no growth, -100 = all killed)
Conditions in all cases: 10 µM unless noted
[1] = system: DU-145 prostate
[2] = system: K-562 leukemia
[3] = system: MALME-3M melanoma
[4] = system: MDA-MB-231 breast
[5] = system: RXF 393 renal
[6] = system: SF-268 CNS
[7] = system: SF-295 CNS
[8] = system: SF-539 CNS
[9] = system: UACC-257 melanoma
[10] = system: M14 melanoma

## Cc1ccc(NC(=O)c2sc3nc(C)c(Br)c(C)c3c2N)cc1
[1]
  growth: 66.6%
[2]
  growth: 95.5%
[3]
  growth: 53.8%
[4]
  growth: 55.3%
[5]
  growth: 43.3%
[6]
  growth: 49%
[7]
  growth: 60%
[8]
  growth: 65.1%
[9]
  growth: 90.3%
[10]
  growth: 79%

## Cn1ccc(=O)c(C(=O)Nc2nsc3ccc([N+](=O)[O-])cc23)c1
[1]
  growth: 63.2%
[2]
  growth: 78.3%
[3]
  growth: 65.7%
[4]
  growth: 47.9%
[5]
  growth: 35.9%
[6]
  growth: 74.9%
[7]
  growth: 110%
[8]
  growth: 77.6%
[9]
  growth: 89.6%
[10]
  growth: 46.6%

## O=C(/C=C/c1ccco1)Nc1ncc(Cc2cccc(C(F)(F)F)c2)s1
[1]
  growth: 10.5%
[2]
  growth: 4.59% (active)
[3]
  growth: 5.43% (active)
[4]
  growth: 25.5%
[5]
  growth: -8.57% (active)
[6]
  growth: 33.2%
[7]
  growth: -20.5% (active)
[8]
  growth: -39.8% (active)
[9]
  growth: 25.4%
[10]
  growth: -10.2% (active)

## Cn1cc(-c2ccc3nc(-c4ccc(CC(=O)ONc5cc(C(C)(C)C)on5)cc4)cnc3c2)cn1
[1]
  growth: 35.1%
[2]
  growth: 10.3%
[3]
  growth: 22.4%
[4]
  growth: 39.1%
[5]
  growth: 28.8%
[6]
  growth: 33.5%
[7]
  growth: 38.1%
[8]
  growth: 17%
[9]
  growth: 39.8%
[10]
  growth: 18.7%

## CCn1c(SCC(=O)N/N=C(\C)c2ccc(Cl)cc2)nc2c1c(=O)n(C)c(=O)n2C
[1]
  growth: 108%
[2]
  growth: 98%
[3]
  growth: 100%
[4]
  growth: 104%
[5]
  growth: 106%
[6]
  growth: 98%
[7]
  growth: 101%
[8]
  growth: 96.3%
[9]
  growth: 103%
[10]
  growth: 97.4%

## CN(C)CCNC(=O)c1ccc(-c2nc3ccc4[nH]ncc4c3c3c2C2CCC3C2)cc1 (stereo not given)
[1]
  growth: 20.8%
[2]
  growth: 20.7%
[3]
  growth: 28.1%
[4]
  growth: 2.4% (active)
[5]
  growth: -30.9% (active)
[6]
  growth: 16.8%
[7]
  growth: 40.9%
[8]
  growth: 18.5%
[9]
  growth: 58.7%
[10]
  growth: 31.3%

## COC(=O)c1cc(N=C2NC(=O)/C(=C/C=C/c3ccccc3)S2)ccc1O
[1]
  growth: 16.8%
[2]
  growth: 14.4%
[3]
  growth: 65.3%
[4]
  growth: 54.7%
[5]
  growth: -12.8% (active)
[6]
  growth: 61.7%
[7]
  growth: 20.3%
[8]
  growth: 12.4%
[9]
  growth: 70.9%
[10]
  growth: 11.3%

## CCN(CC)S(=O)(=O)c1ccc(S(=O)(=O)N2CCC[C@@H](C(=O)N3CCN(c4nc(C(C)C)no4)CC3)C2)cc1
[1]
  growth: 62.6%
[2]
  growth: 30.9%
[3]
  growth: 85.3%
[4]
  growth: 81.3%
[5]
  growth: 64.5%
[6]
  growth: 69%
[7]
  growth: 52.8%
[8]
  growth: 74.3%
[9]
  growth: 45.1%
[10]
  growth: 78.8%

## Cc1ccc(C)n1-c1ccccc1-n1c(C)ccc1C
[1]
  growth: 111%
[2]
  growth: 101%
[3]
  growth: 120%
[4]
  growth: 90.8%
[5]
  growth: 109%
[6]
  growth: 98.6%
[7]
  growth: 92.9%
[8]
  growth: 104%
[9]
  growth: 103%
[10]
  growth: 112%

## O=C(Cn1cc(CSc2nc3ccccc3o2)nn1)Nc1ccc(F)cc1F
[1]
  growth: 124%
[2]
  growth: 107%
[3]
  growth: 106%
[4]
  growth: 112%
[5]
  growth: 103%
[6]
  growth: 115%
[7]
  growth: 106%
[8]
  growth: 106%
[9]
  growth: 103%
[10]
  growth: 108%

## Cc1cc(C)c2c(c1)N(C)c1ncnc(-n3cnc4cc(C)ccc43)c1CC2C (stereo not given)
[1]
  growth: 14.2%
[2]
  growth: 7.57% (active)
[3]
  growth: 45.2%
[4]
  growth: 36.8%
[5]
  growth: -24.8% (active)
[6]
  growth: 40.4%
[7]
  growth: 1.91% (active)
[8]
  growth: 6.25% (active)
[9]
  growth: 45.3%
[10]
  growth: 5.2% (active)

## COc1ccc(Nc2ncc(Br)c(NCCCNC(=O)C3CCCC3)n2)cc1
[1]
  growth: 48.9%
[2]
  growth: 31.2%
[3]
  growth: 58.5%
[4]
  growth: -27.7% (active)
[5]
  growth: -20.9% (active)
[6]
  growth: 21.6%
[7]
  growth: 39.4%
[8]
  growth: 2.9% (active)
[9]
  growth: 96.5%
[10]
  growth: 61.5%

## O=S(=O)(Nc1ccc(Cl)c(C(F)(F)F)c1)c1ccc(-c2cnc(C3CC3)o2)cc1
[1]
  growth: 15.5%
[2]
  growth: 5.12% (active)
[3]
  growth: 28.7%
[4]
  growth: 15.6%
[5]
  growth: 8.55% (active)
[6]
  growth: 13.7%
[7]
  growth: 22.2%
[8]
  growth: -35.8% (active)
[9]
  growth: -0.635% (active)
[10]
  growth: 10.9%

## O=C(NCCCl)Nc1ncccc1OCc1ccccc1
[1]
  growth: 105%
[2]
  growth: 103%
[3]
  growth: 103%
[4]
  growth: 101%
[5]
  growth: 108%
[6]
  growth: 102%
[7]
  growth: 99.9%
[8]
  growth: 106%
[9]
  growth: 107%
[10]
  growth: 99.8%

## COc1ccc(-c2noc(C(=O)O)c2-c2cc(OC)c(OC)c(OC)c2)cc1
[1]
  growth: 36.1%
[2]
  growth: 12.6%
[3]
  growth: 52.8%
[4]
  growth: 57.1%
[5]
  growth: 21.2%
[6]
  growth: 40.5%
[7]
  growth: 13.5%
[8]
  growth: 3.15% (active)
[9]
  growth: 45.4%
[10]
  growth: 11.7%

## NC(N)=NCCCCCNc1noc(Cc2c[nH]c3cc(Br)ccc23)n1
[1]
  growth: 92.8%
[2]
  growth: 86.4%
[3]
  growth: 47.8%
[4]
  growth: 69.4%
[5]
  growth: 78.3%
[6]
  growth: 33.3%
[7]
  growth: 80.2%
[8]
  growth: 71.8%
[9]
  growth: 65.7%
[10]
  growth: 73.6%

## O=C(CSc1nnc(-c2cnccn2)n1-c1ccccc1)c1ccc(Cl)cc1
[1]
  growth: 105%
[2]
  growth: 91.1%
[3]
  growth: 105%
[4]
  growth: 99.8%
[5]
  growth: 114%
[6]
  growth: 104%
[7]
  growth: 99.3%
[8]
  growth: 103%
[9]
  growth: 96%
[10]
  growth: 102%

## OB1OCc2cc(/C=C/c3cccc(C(F)(F)F)c3)ccc21
[1]
  growth: -6.62% (active)
[2]
  growth: 11.4%
[3]
  growth: 9.86% (active)
[4]
  growth: -33.9% (active)
[5]
  growth: -40.3% (active)
[6]
  growth: 10.6%
[7]
  growth: 7.3% (active)
[8]
  growth: -58.9% (active)
[9]
  growth: 37.1%
[10]
  growth: -7.54% (active)

## COc1cc2c(cc1OCCCN1CCN(CCCOc3cc4c(cc3OC)C(=O)N3CCC[C@H]3C=N4)CC1)C=CC(C)(C)O2
[1]
  growth: -100% (active)
[2]
  growth: -35.8% (active)
[3]
  growth: -89.1% (active)
[4]
  growth: -81.9% (active)
[5]
  growth: -92% (active)
[6]
  growth: -91.9% (active)
[7]
  growth: -59.2% (active)
[8]
  growth: -100% (active)
[9]
  growth: -62.4% (active)
[10]
  growth: -74.2% (active)

## CC/C(=C(/c1ccc(Cl)cc1)c1ccc(OCCN(C)C)cc1)c1ccc(Cl)cc1
[1]
  growth: 77.7%
[2]
  growth: 16%
[3]
  growth: 73.9%
[4]
  growth: 83.3%
[5]
  growth: 68.5%
[6]
  growth: 77.4%
[7]
  growth: 69.7%
[8]
  growth: 86.2%
[9]
  growth: 72.2%
[10]
  growth: 88.1%

## O=C(NNC(=O)c1ccc(NC(=O)c2ccccn2)cc1)Nc1ccc([N+](=O)[O-])cc1
[1]
  growth: 106%
[2]
  growth: 107%
[3]
  growth: 98%
[4]
  growth: 103%
[5]
  growth: 99.9%
[6]
  growth: 95.5%
[7]
  growth: 98.9%
[8]
  growth: 60.9%
[9]
  growth: 106%
[10]
  growth: 100%

## Cn1ccnc1C(=O)/C=C/c1ccc(C(=O)Nc2ccc(Cl)cc2)cc1
[1]
  growth: 10.9%
[2]
  growth: 2.13% (active)
[3]
  growth: 51.5%
[4]
  growth: 1.85% (active)
[5]
  growth: -57.1% (active)
[6]
  growth: 0.451% (active)
[7]
  growth: 27.3%
[8]
  growth: -73.4% (active)
[9]
  growth: 51.6%
[10]
  growth: 6.17% (active)

## O=C1NC2(Nc3ccccc31)C(=O)Nc1c(Cl)cc(Cl)cc12 (stereo not given)
[1]
  growth: 117%
[2]
  growth: 99.4%
[3]
  growth: 102%
[4]
  growth: 94.9%
[5]
  growth: 115%
[6]
  growth: 96.8%
[7]
  growth: 101%
[8]
  growth: 100%
[9]
  growth: 110%
[10]
  growth: 101%

## O=C(CN1C(=O)NC2NC(=O)NC21)N/N=C/c1ccccc1[N+](=O)[O-] (stereo not given)
[1]
  growth: 113%
[2]
  growth: 104%
[3]
  growth: 107%
[4]
  growth: 114%
[5]
  growth: 118%
[6]
  growth: 107%
[7]
  growth: 105%
[8]
  growth: 95.2%
[9]
  growth: 116%
[10]
  growth: 102%

## C[C@@H](CO)[C@@H]1CCC=C2CC[C@]3(C)[C@H](CC[C@@H]4[C@@]5(C)CCCNC(C)(C)[C@@H]5CC[C@]43C)[C@H]21
[1]
  growth: 62.4%
[2]
  growth: -19.9% (active)
[3]
  growth: 46.6%
[4]
  growth: 59.9%
[5]
  growth: 68%
[6]
  growth: 82.2%
[7]
  growth: 93.7%
[8]
  growth: 57.8%
[9]
  growth: 30.4%
[10]
  growth: 30.9%

## CCOC(=O)[C@@H]1CSC(CC)=C(C(=O)O)N1
[1]
  growth: 118%
[2]
  growth: 8.66% (active)
[3]
  growth: 104%
[4]
  growth: 105%
[5]
  growth: 109%
[6]
  growth: 116%
[7]
  growth: 111%
[8]
  growth: 93.4%
[9]
  growth: 89.1%
[10]
  growth: 98.6%

## OCCn1cc(-c2nc(-c3c[nH]c4ncccc34)cs2)c2cc(F)ccc21
[1]
  growth: 83.7%
[2]
  growth: 21.5%
[3]
  growth: 84.9%
[4]
  growth: 64.5%
[5]
  growth: 51.1%
[6]
  growth: 77%
[7]
  growth: 72.1%
[8]
  growth: 81.5%
[9]
  growth: 87.8%
[10]
  growth: 63.8%
